Screens as filed in PubChem BioAssay.
Glioma ERSR ind – qHTS for Inducers of the Endoplasmic Reticulum Stress Response (ERSR) in Human Glioma: qHTS. actives 0.02% (n = 420,000). U87-MG GRP78 promoter luciferase reporter, 16 h. Potency, µM, for inactives: top-dose activation, actives largely listed as activators; active = well fitted activation curve with a large enough effect; note: potency is the fitted concentration of half-maximal effect; series mostly up to about 76 µM; % of control where 0% means no effect; nearly all actives have a fitted effect of over 35% in size
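ERSR induction read as luciferase luminescence (Bright-Glo, 10 min at room temperature) in stably transfected human U87-MG glioma cells exposed to compounds for 16 h, using GRP78 as sensor.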
D1 PAM – Potentiators of Human D1 Dopamine Receptor: qHTS; actives 0.036% (n = 360,000); D(1A) dopamine receptor (Homo sapiens), P21728; potentiation, % at 10 µM; HEK293 TREx D1 cells, calcium flux, dopamine EC20 potentiation; in the data active = potentiation above about 30%; note: 0% is about no effect
Target sequence (P21728 whole entry, looked up): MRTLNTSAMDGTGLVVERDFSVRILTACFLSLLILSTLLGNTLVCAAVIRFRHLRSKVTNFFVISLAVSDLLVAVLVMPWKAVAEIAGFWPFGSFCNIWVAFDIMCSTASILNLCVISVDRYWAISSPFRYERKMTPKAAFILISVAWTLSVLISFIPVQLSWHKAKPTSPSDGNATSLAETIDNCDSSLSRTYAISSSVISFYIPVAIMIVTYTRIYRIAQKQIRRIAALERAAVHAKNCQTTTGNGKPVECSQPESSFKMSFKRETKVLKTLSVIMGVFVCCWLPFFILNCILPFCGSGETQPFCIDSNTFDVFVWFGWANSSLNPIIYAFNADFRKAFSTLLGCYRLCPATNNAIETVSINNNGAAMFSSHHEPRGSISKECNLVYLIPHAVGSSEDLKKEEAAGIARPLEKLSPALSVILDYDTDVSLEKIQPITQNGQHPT
D1 antag – Antagonist of Human D 1 Dopamine Receptor: qHTS; D(1A) dopamine receptor (Homo sapiens), P21728; HEK293 TREx D1 cells, calcium flux, dopamine EC80; hits give low values; activity change, negative = inhibition, % at 10 µM; actives 3.2% (n = 360,000); AID 504652, 2011; in the data active = activity change below about -30%; note: % is set by controls: 0 for no effect and ±100 for the full control effect
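Cells carrying a force-coupled, tetracycline-inducible human D1 receptor report calcium flux. Each well gets a 10 s baseline, compound with 180 s monitoring, then an EC80 dopamine stimulus with a second 180 s kinetic read.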
TRHR ag – qHTS for Small Molecule Agonists and Allosteric Enhancers of Human TRH Receptor: Primary Screen for Agonists; Thyrotropin-releasing hormone receptor (Homo sapiens), P34981; TRHR cells, calcium flux fluo-8, FDSS agonist mode; activation, % at 2 µM; actives 0.18% (n = 360,000); AID 493084, 2011; note: 0% is about no effect
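Fluo-8-loaded TRHR cells; 10 s baseline, compound added, kinetic Ca2+ fluorescence read 1/s, agonist mode.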
D1 agonist – Allosteric Agonists of the Human D1 Dopamine Receptor: qHTS. D(1A) dopamine receptor (Homo sapiens), P21728. HEK293 T-REx D1 cells, calcium flux, agonist mode. actives 1% (n = 360,000). activation, % at 2 µM. AID 504660, 2011; note: 0% is about no effect
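Tetracycline-induced HEK293 TREx D1 cells, force-coupled to calcium signalling, were dye-loaded with a no-wash calcium kit. Compound was pin-added after a 10 s baseline. Fluorescence was read kinetically at 1 cycle/s for 180 s, with calcium rises flagged as agonism.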
TRHR PAM – qHTS for Small Molecule Agonists and Allosteric Enhancers of Human TRH Receptor: Primary Screen for Enhancers | Thyrotropin-releasing hormone receptor (Homo sapiens), P34981 | TRHR cells, fluo-8 calcium fluorescence, EC20 TRH enhancement | enhancement, % at 2 µM | actives 0.66% (n = 360,000); in the data active = enhancement above about 30%; note: 0% is about no effect
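TRHR-expressing cells loaded with fluo-8 calcium dye were read kinetically (ex 480/em 530) during compound addition, then stimulated with an EC20 of TRH (10 nM final). Enhancement of the Gq-mediated intracellular calcium response was scored.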
Active calls of the source: *. Hits are enriched below; roughly 4% of the tested compounds scored in any of these assays. Cut-off read from the data, not from the text of the source, unless noted: active = activation above about 30%; inactive = the rest.

What do the screens show for `COc1cc(C2CC(=O)Oc3c2c(=O)[nH]c2ccccc32)cc(OC)c1OC` (configuration not stated)?
Glioma ERSR ind: -3%; D1 PAM: -2; D1 antag: -8; TRHR ag: 0; D1 agonist: -1; TRHR PAM: 31*

How did Clc1ccc(CCNC(c2cccc(Cl)c2)c2nnc(-c3ccccc3)o2)cc1 (configuration not stated) do in these assays?
Glioma ERSR ind: -2%; D1 PAM: -1; D1 antag: 11; TRHR ag: 3; D1 agonist: 24; TRHR PAM: -4

What do the screens show for `CC(C)NS(=O)(=O)c1ccc(NC(=O)C(C)OC(=O)CCC2CCCCC2)cc1` (configuration not stated)?
Glioma ERSR ind: -3%; D1 PAM: 2; D1 antag: 5; TRHR ag: 1; D1 agonist: 12; TRHR PAM: 15

What do the screens show for `C[C@H]1CC[C@H]2C(=O)N[C@H](Cc3ccccc3)C(=O)N2[C@@H]1c1ccccc1`?
Glioma ERSR ind: -2%; D1 PAM: -3; D1 antag: -9; TRHR ag: 0; D1 agonist: -3; TRHR PAM: -3

Results for Cc1cc(NC(=O)c2ccccc2)n(C(C)(C)C)n1 ?
Glioma ERSR ind: -1%; D1 PAM: -3; D1 antag: -33*; TRHR ag: -1; D1 agonist: 0; TRHR PAM: 11

Results for CCOC(=O)N1CCN(C(=O)CSc2ccc(C(F)(F)F)cc2[N+](=O)[O-])CC1 ?
Glioma ERSR ind: -3%; D1 PAM: -9; D1 antag: 3; TRHR ag: -1; D1 agonist: 6; TRHR PAM: -3

How did Cc1onc(-c2c(F)cccc2Cl)c1C(=O)c1ccccc1O do in these assays?
Glioma ERSR ind: -5%; D1 PAM: -11; D1 antag: -41*; TRHR ag: 0; D1 agonist: 9; TRHR PAM: -4

How did COc1cc(C)ccc1OCCCOc1ccccc1Cl do in these assays?
Glioma ERSR ind: 7%; D1 PAM: 2; D1 antag: 0; TRHR ag: 0; D1 agonist: 3; TRHR PAM: -6

How did O=C(NCCc1csc(-c2ccc(Cl)cc2)n1)c1cccs1 do in these assays?
Glioma ERSR ind: -4%; D1 PAM: -4; D1 antag: -25; TRHR ag: -1; D1 agonist: 3; TRHR PAM: -4

How did O=C(Nc1cccc([N+](=O)[O-])c1)c1ccc(-c2ccccc2)cc1 do in these assays?
Glioma ERSR ind: -3%; D1 PAM: -8; D1 antag: -59*; TRHR ag: 1; D1 agonist: 15; TRHR PAM: 8

How did CC(=O)Nc1ccc(NC(=O)CCC(=O)Oc2ccc(C)cc2)cc1 do in these assays?
Glioma ERSR ind: -3%; D1 PAM: 7; D1 antag: -17; TRHR ag: -1; D1 agonist: 0; TRHR PAM: -1

What do the screens show for `COC(=O)c1ccc(NS(=O)(=O)c2ccc(Cl)cc2)o1`?
Glioma ERSR ind: 4%; D1 PAM: -1; D1 antag: -7; TRHR ag: 3; D1 agonist: 5; TRHR PAM: 0

Results for O=C(Nc1ccc(N2CCCC2)cc1)c1ccc(Cl)cc1Cl ?
Glioma ERSR ind: 7%; D1 PAM: 1; D1 antag: -9; TRHR ag: 0; D1 agonist: -1; TRHR PAM: 3

How did O=C(CCC1CCCC1)NNC(=O)c1ccc(F)cc1 do in these assays?
Glioma ERSR ind: -3%; D1 PAM: 8; D1 antag: 10; TRHR ag: 1; D1 agonist: 4; TRHR PAM: 1

How did COc1ccc(-n2nc3c(c2NC(=O)C(=O)N2CCN(C)CC2)CSC3)cc1 do in these assays?
Glioma ERSR ind: -1%; D1 PAM: -2; TRHR ag: 0; D1 agonist: -1; TRHR PAM: 43*

What do the screens show for `CC(=O)Nc1cccc(OC(=O)c2ccoc2C)c1`?
Glioma ERSR ind: -4%; D1 PAM: 5; D1 antag: -5; TRHR ag: 0; D1 agonist: 8; TRHR PAM: 6

How did c1ccc(-c2csc(Nc3cccnc3)n2)nc1 do in these assays?
Glioma ERSR ind: 5%; D1 PAM: -5; D1 antag: -31*; TRHR ag: -1; D1 agonist: 0; TRHR PAM: 10

How did CC(C)Cc1csc(NC(=O)c2ccccc2Cl)c1C(=O)O do in these assays?
Glioma ERSR ind: 0%; D1 PAM: 2; D1 antag: 6; TRHR ag: 0; D1 agonist: 2; TRHR PAM: 0

Results for Oc1ccc(Nc2nc(-c3ccc(Cl)cc3)nc3ccccc23)cc1 ?
Glioma ERSR ind: -12%; D1 PAM: -5; D1 antag: -34*; TRHR ag: -1; D1 agonist: 4; TRHR PAM: -2

Results for CCOC(=O)C1=C(C)NC2=C(C(=O)CC(C)(C)C2)C1c1cccc(C)n1 (configuration not stated) ?
Glioma ERSR ind: -6%; D1 PAM: -5; D1 antag: -6; TRHR ag: 0; D1 agonist: 3; TRHR PAM: 12

Results for CC(C)CN(CC(C)C)CC(O)Cn1cc(/C=C/C(=O)c2ccccc2)c2ccccc21 (configuration not stated) ?
Glioma ERSR ind: -5%; D1 PAM: 1; D1 antag: 10; TRHR ag: 3; D1 agonist: 3; TRHR PAM: 5

What do the screens show for `CCC(C)Nc1nc2c(c(=O)n(C)c(=O)n2C)n1Cc1ccc(F)cc1` (configuration not stated)?
Glioma ERSR ind: -3%; D1 PAM: -21; D1 antag: -85*; TRHR ag: -2; D1 agonist: -1; TRHR PAM: -4

How did COCCNC(=S)N=Nc1c(O)[nH]c2c(C)cc(C)cc12 do in these assays?
Glioma ERSR ind: -1%; D1 PAM: 10; D1 antag: -13; TRHR ag: 0; D1 agonist: 2; TRHR PAM: 0

How did CCN(CC)S(=O)(=O)c1ccc(Cl)c(C(=O)NC2CCN(Cc3ccccc3)CC2)c1 do in these assays?
Glioma ERSR ind: -9%; D1 PAM: -5; D1 antag: -8; TRHR ag: 0; D1 agonist: 6; TRHR PAM: -1
